The source of these data is ChEMBL document CHEMBL1961873, “Compounds: GSK PKIS; Assays: Nanosyn kinase panel” (2012).

As usually defined, the inhibition is the drop in the measured response relative to a control, in per cent.

Assay [1] concerns the target Serine/threonine-protein kinase MRCK alpha (Homo sapiens) (UniProt Q5VT25). Conditions: at 0.1 µM.
Assay [2] shares this target. Conditions: at 1 µM.
The target in assay [3] is Serine/threonine-protein kinase MRCK beta (Homo sapiens) (UniProt Q9Y5S2). Conditions: at 0.1 µM.
Assay [4] has the same target. Conditions: at 1 µM.
For assay [5], the target named is Ribosomal protein S6 kinase alpha-5 (Homo sapiens) (UniProt O75582). Particulars: at 0.1 µM.
The target is the same in assay [6]. Particulars: at 1 µM.
The target of assay [7] is Ribosomal protein S6 kinase alpha-4 (Homo sapiens) (UniProt O75676). Conditions: at 0.1 µM.
Assay [8] has the same target. Conditions: at 1 µM.
Assay [9] concerns the target Ribosomal protein S6 kinase beta-1 (Homo sapiens) (UniProt P23443). Particulars: at 0.1 µM.
For assay [10] the target is unchanged. Conditions: at 1 µM.
Assay [11] deals with T1, 3-phosphoinositide-dependent protein kinase 1 (Homo sapiens) (UniProt O15530).
T1 sequence (whole entry): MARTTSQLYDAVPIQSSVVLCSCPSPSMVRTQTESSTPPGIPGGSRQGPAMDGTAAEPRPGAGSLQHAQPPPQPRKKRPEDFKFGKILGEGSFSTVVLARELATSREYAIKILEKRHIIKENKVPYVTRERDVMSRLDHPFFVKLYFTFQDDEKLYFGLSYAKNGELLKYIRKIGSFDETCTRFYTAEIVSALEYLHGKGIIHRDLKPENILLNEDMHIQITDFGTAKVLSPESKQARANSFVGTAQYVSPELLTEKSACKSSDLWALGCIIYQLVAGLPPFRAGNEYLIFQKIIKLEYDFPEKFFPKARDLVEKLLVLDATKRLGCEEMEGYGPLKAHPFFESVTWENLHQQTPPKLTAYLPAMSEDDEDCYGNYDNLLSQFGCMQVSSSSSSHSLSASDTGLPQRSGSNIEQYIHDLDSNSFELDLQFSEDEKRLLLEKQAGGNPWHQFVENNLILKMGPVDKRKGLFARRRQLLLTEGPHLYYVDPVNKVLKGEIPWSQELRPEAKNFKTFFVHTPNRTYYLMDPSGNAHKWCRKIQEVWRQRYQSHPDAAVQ
Conditions: at 0.1 µM.

The target in assay [12] is cAMP-dependent protein kinase catalytic subunit alpha (Homo sapiens) (UniProt P17612). Conditions: at 0.1 µM.
Assay [13] shares this target. Conditions: at 1 µM.
Assay [14] concerns the target Protein kinase C alpha type (Homo sapiens) (UniProt P17252). Particulars: at 0.1 µM.
Assay [15] shares this target. Conditions: at 1 µM.
The target of assay [16] is Protein kinase C beta type (Homo sapiens) (UniProt P05771). Conditions: at 0.1 µM.
Assay [17] has the same target. Particulars: at 1 µM.
Assay [18] deals with Protein kinase C eta type (Homo sapiens) (UniProt P24723). Particulars: at 0.1 µM.
Assay [19] has the same target. Conditions: at 1 µM.
The target in assay [20] is Protein kinase C gamma type (Homo sapiens) (UniProt P05129). Particulars: at 0.1 µM.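 Further: values are mean percent inhibition of PKC gamma.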

Protein kinase C eta type (Homo sapiens), sequence (P24723 whole entry): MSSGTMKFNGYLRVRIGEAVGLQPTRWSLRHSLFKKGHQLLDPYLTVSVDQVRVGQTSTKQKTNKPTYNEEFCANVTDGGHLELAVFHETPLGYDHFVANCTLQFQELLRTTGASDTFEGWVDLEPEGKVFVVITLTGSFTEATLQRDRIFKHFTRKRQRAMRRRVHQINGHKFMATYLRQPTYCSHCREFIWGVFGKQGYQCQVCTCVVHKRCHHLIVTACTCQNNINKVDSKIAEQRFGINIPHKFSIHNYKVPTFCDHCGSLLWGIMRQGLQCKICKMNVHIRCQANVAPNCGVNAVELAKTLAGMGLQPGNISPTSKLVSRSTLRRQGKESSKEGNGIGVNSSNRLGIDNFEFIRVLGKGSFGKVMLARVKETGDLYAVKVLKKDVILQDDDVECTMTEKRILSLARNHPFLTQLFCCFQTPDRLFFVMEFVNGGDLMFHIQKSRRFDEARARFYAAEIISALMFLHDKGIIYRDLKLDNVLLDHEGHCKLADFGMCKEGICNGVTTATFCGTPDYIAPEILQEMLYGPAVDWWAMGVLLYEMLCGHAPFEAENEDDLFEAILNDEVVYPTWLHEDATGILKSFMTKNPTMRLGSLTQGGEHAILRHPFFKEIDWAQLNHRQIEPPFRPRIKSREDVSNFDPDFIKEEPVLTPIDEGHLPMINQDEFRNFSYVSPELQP
Ribosomal protein S6 kinase alpha-5 (Homo sapiens), sequence (O75582 whole entry, looked up): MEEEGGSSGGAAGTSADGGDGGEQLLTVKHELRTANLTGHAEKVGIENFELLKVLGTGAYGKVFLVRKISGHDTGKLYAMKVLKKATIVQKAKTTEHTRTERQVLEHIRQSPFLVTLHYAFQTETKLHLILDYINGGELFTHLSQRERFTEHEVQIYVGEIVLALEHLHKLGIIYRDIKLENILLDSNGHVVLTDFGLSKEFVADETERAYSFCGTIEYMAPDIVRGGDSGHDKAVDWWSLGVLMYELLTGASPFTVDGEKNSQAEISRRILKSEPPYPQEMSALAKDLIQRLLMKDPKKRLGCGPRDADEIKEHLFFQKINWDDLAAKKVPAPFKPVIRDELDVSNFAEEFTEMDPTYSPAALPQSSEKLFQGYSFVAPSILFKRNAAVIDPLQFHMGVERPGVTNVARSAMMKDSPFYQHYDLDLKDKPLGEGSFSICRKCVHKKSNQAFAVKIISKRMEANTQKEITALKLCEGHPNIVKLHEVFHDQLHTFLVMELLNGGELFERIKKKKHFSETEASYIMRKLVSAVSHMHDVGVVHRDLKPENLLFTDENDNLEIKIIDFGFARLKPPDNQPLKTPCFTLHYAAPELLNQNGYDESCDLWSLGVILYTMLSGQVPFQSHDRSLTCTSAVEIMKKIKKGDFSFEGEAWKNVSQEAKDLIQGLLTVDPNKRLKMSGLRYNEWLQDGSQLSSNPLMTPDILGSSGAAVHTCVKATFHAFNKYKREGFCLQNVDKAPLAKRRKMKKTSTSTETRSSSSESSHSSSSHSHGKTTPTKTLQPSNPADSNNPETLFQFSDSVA
Ribosomal protein S6 kinase alpha-4 (Homo sapiens), sequence (O75676 whole entry, looked up): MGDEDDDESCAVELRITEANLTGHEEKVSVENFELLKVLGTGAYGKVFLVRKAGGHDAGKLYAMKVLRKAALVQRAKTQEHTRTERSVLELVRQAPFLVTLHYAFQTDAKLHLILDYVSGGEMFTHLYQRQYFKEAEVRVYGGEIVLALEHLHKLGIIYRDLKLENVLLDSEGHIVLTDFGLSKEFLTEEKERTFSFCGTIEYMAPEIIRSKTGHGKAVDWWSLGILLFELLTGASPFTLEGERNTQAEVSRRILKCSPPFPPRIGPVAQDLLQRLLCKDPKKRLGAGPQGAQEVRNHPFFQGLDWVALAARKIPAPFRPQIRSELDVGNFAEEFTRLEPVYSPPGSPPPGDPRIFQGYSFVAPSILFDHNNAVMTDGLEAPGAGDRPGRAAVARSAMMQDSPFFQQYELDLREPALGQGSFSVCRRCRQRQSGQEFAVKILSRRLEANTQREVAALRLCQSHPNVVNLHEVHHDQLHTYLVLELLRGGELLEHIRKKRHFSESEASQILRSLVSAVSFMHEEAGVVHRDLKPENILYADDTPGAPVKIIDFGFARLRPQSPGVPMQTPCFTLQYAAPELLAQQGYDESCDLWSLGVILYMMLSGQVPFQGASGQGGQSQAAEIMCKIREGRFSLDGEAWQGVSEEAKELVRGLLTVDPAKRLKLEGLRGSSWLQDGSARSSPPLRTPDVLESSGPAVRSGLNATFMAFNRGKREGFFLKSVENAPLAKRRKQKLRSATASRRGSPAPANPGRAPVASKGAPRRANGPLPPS
Serine/threonine-protein kinase MRCK alpha (Homo sapiens), sequence (Q5VT25 whole entry): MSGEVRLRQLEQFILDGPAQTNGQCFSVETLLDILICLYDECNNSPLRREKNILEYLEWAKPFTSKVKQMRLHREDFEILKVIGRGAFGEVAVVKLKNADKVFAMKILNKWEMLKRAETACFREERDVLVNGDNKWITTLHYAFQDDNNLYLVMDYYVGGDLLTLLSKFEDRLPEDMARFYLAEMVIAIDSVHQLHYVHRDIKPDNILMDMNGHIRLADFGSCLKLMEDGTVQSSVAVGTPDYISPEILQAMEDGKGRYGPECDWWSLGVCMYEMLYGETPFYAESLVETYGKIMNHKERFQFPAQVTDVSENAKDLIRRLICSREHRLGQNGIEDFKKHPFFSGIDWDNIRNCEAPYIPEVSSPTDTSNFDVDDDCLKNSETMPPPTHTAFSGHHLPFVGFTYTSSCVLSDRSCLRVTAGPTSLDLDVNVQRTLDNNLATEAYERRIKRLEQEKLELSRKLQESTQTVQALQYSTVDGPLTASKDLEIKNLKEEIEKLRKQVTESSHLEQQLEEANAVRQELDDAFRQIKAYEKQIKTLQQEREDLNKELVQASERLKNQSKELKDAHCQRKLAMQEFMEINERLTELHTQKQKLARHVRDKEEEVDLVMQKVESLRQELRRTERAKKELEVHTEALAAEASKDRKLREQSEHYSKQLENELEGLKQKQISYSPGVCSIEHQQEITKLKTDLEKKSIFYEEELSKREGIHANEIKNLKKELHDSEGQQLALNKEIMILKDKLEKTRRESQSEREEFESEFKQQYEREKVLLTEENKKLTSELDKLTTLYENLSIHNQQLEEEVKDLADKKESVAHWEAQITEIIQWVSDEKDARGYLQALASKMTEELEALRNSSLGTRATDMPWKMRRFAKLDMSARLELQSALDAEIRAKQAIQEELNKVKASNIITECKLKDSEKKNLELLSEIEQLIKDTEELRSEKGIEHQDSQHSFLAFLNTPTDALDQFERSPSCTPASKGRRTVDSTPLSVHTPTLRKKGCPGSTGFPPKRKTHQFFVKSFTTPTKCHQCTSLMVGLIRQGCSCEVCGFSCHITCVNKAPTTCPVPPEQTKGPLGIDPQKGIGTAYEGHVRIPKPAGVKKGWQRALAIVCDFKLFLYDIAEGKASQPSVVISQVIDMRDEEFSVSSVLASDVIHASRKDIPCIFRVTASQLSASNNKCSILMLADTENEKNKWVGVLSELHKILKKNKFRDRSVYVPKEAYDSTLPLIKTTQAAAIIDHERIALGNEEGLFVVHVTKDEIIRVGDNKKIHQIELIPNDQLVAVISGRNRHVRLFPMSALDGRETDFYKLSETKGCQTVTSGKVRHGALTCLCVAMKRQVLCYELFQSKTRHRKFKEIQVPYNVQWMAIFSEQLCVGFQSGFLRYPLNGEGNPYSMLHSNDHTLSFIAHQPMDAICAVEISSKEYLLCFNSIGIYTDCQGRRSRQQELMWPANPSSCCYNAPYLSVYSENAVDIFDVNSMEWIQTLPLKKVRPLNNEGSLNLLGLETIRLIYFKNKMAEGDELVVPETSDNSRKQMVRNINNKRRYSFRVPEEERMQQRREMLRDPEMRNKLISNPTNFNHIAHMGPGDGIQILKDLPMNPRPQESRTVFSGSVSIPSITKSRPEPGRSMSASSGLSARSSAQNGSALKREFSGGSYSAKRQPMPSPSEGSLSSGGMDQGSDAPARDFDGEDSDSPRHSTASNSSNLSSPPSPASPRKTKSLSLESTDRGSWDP
Protein kinase C beta type (Homo sapiens), sequence (P05771 2-671 limits assumed): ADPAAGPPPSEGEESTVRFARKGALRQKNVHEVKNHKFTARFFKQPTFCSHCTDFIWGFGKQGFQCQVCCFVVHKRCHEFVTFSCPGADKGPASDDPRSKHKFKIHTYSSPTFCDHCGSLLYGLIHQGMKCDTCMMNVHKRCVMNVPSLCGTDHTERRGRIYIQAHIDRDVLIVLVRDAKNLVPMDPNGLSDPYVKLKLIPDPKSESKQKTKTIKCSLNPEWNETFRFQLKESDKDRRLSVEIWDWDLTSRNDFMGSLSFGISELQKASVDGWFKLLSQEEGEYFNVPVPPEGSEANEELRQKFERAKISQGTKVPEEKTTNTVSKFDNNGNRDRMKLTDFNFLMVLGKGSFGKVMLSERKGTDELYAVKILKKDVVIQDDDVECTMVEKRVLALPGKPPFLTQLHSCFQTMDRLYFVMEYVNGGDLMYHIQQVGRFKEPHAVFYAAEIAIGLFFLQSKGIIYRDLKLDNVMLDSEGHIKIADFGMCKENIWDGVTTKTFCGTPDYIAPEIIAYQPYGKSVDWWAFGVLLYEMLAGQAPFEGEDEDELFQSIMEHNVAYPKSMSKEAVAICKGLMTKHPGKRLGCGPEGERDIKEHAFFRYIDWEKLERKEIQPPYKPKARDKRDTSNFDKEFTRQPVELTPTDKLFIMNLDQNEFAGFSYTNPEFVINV

`CCn1c(-c2nonc2N)nc2cncc(C(=O)N3CCNCC3)c21`: the inhibition was determined as 5.33% in [1]; 7.84% in assay [2]; 0.36% in [3]; 3.02% in assay [4]; 5.57% in assay [5]; 7.4% in [6]. Moreover, the inhibition in assay [7] worked out at 3.28%; in assay [8] it was 4.71%; in assay [9] it was 2.87%; in assay [10] it was 4.44%; in [11] it was 2.8%; in assay [12], 4.17%. Moreover, the inhibition in assay [13] worked out at 8.74%; in [14], 0.92%; in assay [15], 1.73%; in [16], 2.12%; in assay [17], 4.3%; in assay [18], 6.14%. Further, the inhibition in assay [19] amounted to 4.16%; in assay [20], 1.3%.

For the molecule `Cc1ccc(NC(=O)c2ccnc(N3CCCC3)c2)cc1-c1ccc(C(=O)NCC2CC2)cc1`, the inhibition is 1.01% in assay [1]; -0.76% in [2]; 1.8% in assay [3]; 2.5% in [4]; 2.8% in assay [5]; 2.72% in assay [6]. The inhibition in assay [7] is 3.43%; in assay [8], 8.63%; in assay [9] it was 1.53%; in assay [10] it was 2.76%; in [11] it was 2.23%; in assay [12] it was -2.06%. Moreover, the inhibition in assay [13] is -0.65%; in assay [14] it was -2.31%; in assay [15] it was -0.77%; in [16] it was 0.1%; in [17] it was -1.68%; in [18] it was 5.39%. Moreover, the inhibition turned out to be 2.22% in assay [19] and 1.09% in assay [20].

`CN1CCC(C(=O)Nc2n[nH]c3nnc(-c4ccccc4)cc23)CC1`: the inhibition in assay [1] was 0.2%; in assay [2], 2.63%; in assay [3], -0.23%; in assay [4], 0.78%; in assay [5] it was -1.68%; in assay [6] it was -1.22%. Also, the inhibition in [7] was found to be 2.89%; in assay [8], 4.31%; in assay [9], 1.63%; in [10], 2.47%; in assay [11] it was 0.14%; in assay [12], 2.6%. In addition, the inhibition turned out to be 1.51% in assay [13]; 0.67% in assay [14]; 1.72% in assay [15]; 1.03% in assay [16]; 1.27% in assay [17]; 4.63% in assay [18]. The inhibition came out at 5.6% in assay [19] and 2.25% in [20].

Take `COc1cc2ncn(-c3cc(O[C@H](C)c4ccccc4Cl)c(C(N)=O)s3)c2cc1OC`: the inhibition in assay [1] was 1.89%; in [2] it was 5.55%; in [3], 0.35%; in assay [4] it was 1.02%; in assay [5], -1.18%; in assay [6], 3.73%. The inhibition in [7] came to 4.32%; in assay [8], 13.8%; in [9], 1.42%; in [10] it was 4.7%; in [11], 2.16%; in assay [12], 2.29%. Besides, the inhibition was 1.54% in assay [13]; -0.04% in [14]; 0.09% in assay [15]; 3.14% in assay [16]; 5.95% in [17]; 4.41% in [18]. Moreover, the inhibition was 4.05% in [19] and 3.01% in assay [20].

`CCn1c(-c2nonc2N)nc2c(N3CCCC3)nccc21`: the inhibition in assay [1] is -0.27%; in [2] it was 5.42%; in assay [3], -0.1%; in assay [4], 2.55%; in [5], -0.19%; in [6], 11.2%. For the same molecule, the inhibition in [7] was -0.68%; in assay [8] it was 3.67%; in [9], -0.49%; in assay [10] it was 8.23%; in assay [11] it was -1.76%; in assay [12], -0.34%. The inhibition in assay [13] is 1.34%; in assay [14] it was -0.23%; in assay [15] it was 0.84%; in [16] it was 0.38%; in assay [17], 13.4%; in [18], 1.82%. Further, the inhibition in [19] was 11.2%; in assay [20], -1.48%.

Turning to `COc1ccc(-c2ccncc2)cc1C(N)=O`, the inhibition in assay [1] was 3.16%; in assay [2], 6.38%; in assay [3], -0.49%; in assay [4], 2.83%; in assay [5] it was 9.33%; in [6] it was 10.5%. Moreover, the inhibition is 2.85% in assay [7]; 5.28% in assay [8]; 1.79% in assay [9]; 4.79% in assay [10]; 1.13% in [11]; 2.54% in [12]. The inhibition was 3.05% in assay [13]; 1.07% in assay [14]; 1.9% in assay [15]; -0.74% in [16]; 0.96% in assay [17]; 3.72% in assay [18]. Further, the inhibition in assay [19] came to 6.14%; in [20] it was 2.34%.
